Compounds with a hit are over-represented: about 4.7% of the library has one in this group of screens.
TRHR agonist: activates the human TRH receptor; P34981; TRHR cells, calcium flux fluo-8, FDSS agonist mode; activation, % at 2 µM; 0.18% of 360,000 active; AID 493084; also: 0% is about no effect
Target sequence (P34981 whole entry, looked up): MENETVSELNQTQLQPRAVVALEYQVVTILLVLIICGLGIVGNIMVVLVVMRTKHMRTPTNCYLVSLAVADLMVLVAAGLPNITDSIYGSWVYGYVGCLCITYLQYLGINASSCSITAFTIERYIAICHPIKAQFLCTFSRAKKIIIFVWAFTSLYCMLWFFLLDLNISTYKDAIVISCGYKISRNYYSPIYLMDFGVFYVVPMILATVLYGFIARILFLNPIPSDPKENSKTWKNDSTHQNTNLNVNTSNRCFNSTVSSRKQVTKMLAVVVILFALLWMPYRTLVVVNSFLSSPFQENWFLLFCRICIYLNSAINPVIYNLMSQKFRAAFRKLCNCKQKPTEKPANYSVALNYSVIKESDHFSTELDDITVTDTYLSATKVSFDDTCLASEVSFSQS
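TRHR-expressing cells loaded with fluo-8 calcium dye; 23 nL library compound pin-transferred, kinetic FDSS fluorescence (Ex 480/Em 530) recorded about 180 s for agonist-induced calcium release, before a 10 nM TRH EC20 addition for potentiator mode.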
D1 antag: blocks dopamine activation of the human D1 receptor; HEK293 TREx D1 cells, calcium flux, dopamine EC80; stronger effect = lower value; AID 504652; activity change, negative = inhibition, % at 10 µM; 3.2% of 360,000 active; P21728; in the data active = activity change below about -30%; also: % is scaled to controls: 0 for no effect and ±100 for the full control effect
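Allosteric or orthosteric antagonism assessed as attenuation of the calcium response to EC80 dopamine, added 180 s after compound, in induced HEK293 Trex D1 cells loaded with no-wash calcium dye.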
TRHR enhancer: allosteric enhancers of human TRH receptor; TRHR cells, fluo-8 calcium fluorescence, EC20 TRH enhancement; enhancement, % at 2 µM; 0.66% of 360,000 active; AID 493056; in the data active = enhancement above about 30%; also: 0% is about no effect
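Enhancer read-out: after compound pinning and an initial kinetic agonist-mode read, an EC20 of TRH (10 nM final) was injected and fluo-8 calcium signal (Ex 480/Em 530) followed at 1 s/cycle for 100 cycles in TRHR-expressing cells.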
D1 agonist: human D1 receptor agonism | P21728 | activation, % at 2 µM | 1% of 360,000 active | HEK293 T-REx D1 cells, calcium flux, agonist mode; also: 0% is about no effect
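Agonism was scored from calcium flux recorded over 180 s (1 read/s) after pintool compound addition, following a 10-cycle baseline. Cells were inducible force-coupled HEK293 TREx D1, plated overnight at 30 C and loaded with no-wash calcium dye.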
D1 PAM: potentiators of human D1 dopamine receptor; P21728; HEK293 TREx D1 cells, calcium flux, dopamine EC20 potentiation; potentiation, % at 10 µM; 0.036% of 360,000 active; in the data active = potentiation above about 30%; also: 0% is about no effect
* marks the source's active call; other numbers are inactive results. Rule as the data show it, unless noted: active = activation above about 30%; inactive = the rest.

SMILES | TRHR agonist | D1 antag | TRHR enhancer | D1 agonist | D1 PAM
CC(C(=O)Nc1ccccc1)N1C(=O)c2ccccc2C1=O (stereo unspecified) | 0 | 2 | 32* | 0 | -1
CCOC(=O)N1CCc2c(sc(NCc3cc(OC)c(OC)cc3OC)c2C(=O)Nc2ccc(OCC)cc2)C1 | -1 | -9 | -3 | -1 | -4
COCC1CCCCN1C(=O)c1cc(COc2ccc3ncccc3c2)on1 (stereo unspecified) | 1 | -27 | 0 | 12 | -1
CC1CCCCN1CCCNC(=O)c1ccc(N2CCCC2=O)cc1 (stereo unspecified) | 1 | -3 | -9 | 2 | -8
Cc1cc2n(n1)CCC(=O)N2Cc1ccc(C(=O)Nc2cc(Cl)ccc2C)cc1 | 0 | -1 | 0 | -2 | 2
Cc1nn(CC(=O)Nc2ccc3c(c2)nc(CCN2CCCCC2)n3C)c(=O)c2ccccc12 | 0 | 4 | 5 | 3 | 1
Cc1ccc2nc(SCC(=O)NCC3CCCO3)c(C#N)cc2c1 (stereo unspecified) | -1 | -32* | -23 | 1 | -10
COc1ccc(N2CCN(C(=O)c3ccccc3)CC2)c([N+](=O)[O-])c1 | -3 | 6 | -5 | 2 | -1
CCCNC(=O)c1ccc2c(=O)c(O)c(-c3ccc(OC)cc3)[nH]c2c1 | 2 | -35* | -5 | 1 | -8
CCOC(=O)c1cnc2c(C)cc(Cl)cc2c1NCCCN1CCOCC1 | 0 | -35* | 3 | 4 | 5
COc1cccc(CNC(=O)Cc2c(C)c3cc4c(C)coc4cc3oc2=O)c1 | -2 | -15 | -1 | 1 | -3
Cc1cc(Cl)ccc1NC(=O)CCCn1nc(C)c2c(C)n(-c3ccccc3)nc2c1=O | -1 | -32* | -6 | -2 | 2
Cc1cc(CNC(=O)CC2C(=O)NCCN2CC(C)(C)C)nn1C (stereo unspecified) | 0 | -39* | 6 | -1 | 8
COc1cc2c(C(=O)N3CCN(c4ccc(C)cc4)C(C)C3)cn(CC(C)C)c(=O)c2cc1OC (stereo unspecified) | 1 | 0 | 0 | 0 | 0
Cn1c(-c2cccc(Br)c2)cnc1NCc1ccccc1O | 0 | -35* | 2 | 4 | -5
CCOc1cc(C)c(C(C)C)cc1S(=O)(=O)n1cnc(C)c1 | 0 | -31* | 8 | 3 | -14
C#CCOCCOCCOCCNc1nc(N2CCN(C(=O)[C@H]([C@@H](C)CC)n3cc([C@@H](N)CC(C)C)nn3)CC2)nc(N2CCN(C(=O)[C@H](CCCCN)n3cc([C@@H](N)C(C)CC)nn3)CC2)n1 (stereo partly specified) | 0 | 5 | -8 | -1 | -2
O=C(O)CC1(CC(=O)Nc2ccc3ccccc3c2)CCCCC1 | 0 | 12 | 0 | 1 | -5
COc1ccc2nc3oc(C(=O)N4CCN(c5cc(C)ccc5C)CC4)cc3cc2c1 | -1 | 4 | 9 | -1 | 3
CCC1CCCCN1S(=O)(=O)c1ccc(NC(=O)c2nc(S(C)(=O)=O)ncc2Cl)cc1 (stereo unspecified) | 0 | -34* | -6 | 1 | -11
CCOC(=O)Cc1cc(=O)[nH]c(/N=C(\N)Nc2ccc(C)cc2C)n1 | 0 | -38* | -3 | 4 | -31
Cc1ccc2c(c1)-c1c(cnc3cc(-c4ccc(F)cc4)nn13)CO2 | 2 | 16 | -1 | -1 | -4
Cc1ccc(NC(=O)COc2coc(CN3c4ccccc4CC3C)cc2=O)c(C)c1 (stereo unspecified) | 0 | -14 | 3 | 3 | -11
COc1ccc(NC(=O)N(C2CCCCC2)C(C)c2ccco2)c(OC)c1 (stereo unspecified) | 0 | -78* | -19 | 1 | -18
CC(C)Oc1ccc(C(CCNCc2ccc(O)cc2)c2ccccc2)cc1 (stereo unspecified) | 2 | 7 | 3 | 39* | -6
SMILES | TRHR agonist | D1 antag | TRHR enhancer | D1 agonist | D1 PAM
COCCOC(=O)c1c(NC(=O)CNc2ccc(C)c(F)c2)sc(C(N)=O)c1C | 0 | 7 | -5 | 3 | 1
COc1ccc(Nc2nc3ccccc3s2)cc1 | 1 | -38* | -11 | 0 | 5
O=C(O)COc1ccccc1/C=N/NC(=O)CSc1nnc(SCc2cccc3ccccc23)s1 | -1 | -2 | 5 | 35* | -1
CC(C)OC(=O)NCCOC(=O)Nc1ccc(Cl)c(Cl)c1 | 3 | -40* | -14 | 9 | -3
Cc1cc(OCc2cc(C(=O)N(C)C3CCOCC3)no2)cc(C)c1Cl | 0 | -6 | 0 | 15 | -5
O=C(CN1CCOCC1)Nc1ccc(Cl)c(Cl)c1 | 2 | -1 | -1 | 3 | 0
CC(C)n1cc(CN2CCN(CCc3ccccc3)C(CCO)C2)cn1 (stereo unspecified) | 0 | 6 | -4 | 1 | -4
CCOc1ccc(NC(=O)Cn2c(=O)oc3cc(S(=O)(=O)N4CCC(C)CC4)ccc32)cc1 | -1 | -13 | -2 | -1 | -3
O=c1c2ccccc2[nH]c(=S)n1CCCN1CCN(c2ccccc2F)CC1 | 0 | -75* | 7 | 4 | -32
Cc1cc2oc(=O)c(CC(=O)NCCc3ccccc3)c(C)c2c2occ(C(C)(C)C)c12 | 0 | 1 | 17 | 0 | -1
CCOC(=O)c1cc(-c2ccccc2)n(CCCC(=O)Nc2ccc(C)c(Cl)c2)c1C | 1 | -3 | 7 | 7 | -8
Cc1ccc(NC(=O)COc2ccccc2)cc1Cl | 0 | 6 | 7 | 8 | -3
CC1(c2ccc(OC(F)F)cc2)NC(=O)N(CC(=O)Nc2ccc(Cl)cc2F)C1=O (stereo unspecified) | 6 | -13 | 22 | 36* | 0
COCCOC(=O)c1c(NC(=O)CNCc2ccco2)sc(C(N)=O)c1C | 1 | -35* | -4 | 4 | -5
COc1ccc(Cl)cc1C(=O)NCC(c1ccc(N(C)C)cc1)N1CCCC1 (stereo unspecified) | -1 | -6 | 20 | 34* | 2
O=[N+]([O-])c1cccc(S(=O)(=O)c2ccc(NCCOCCO)c([N+](=O)[O-])c2)c1 | 1 | 1 | -11 | 8 | -3
Cc1cc(Cl)ccc1Oc1nccc(N(C)C)c1C#N | 0 | -37* | -6 | 10 | -11
CCN(CC)C(=O)c1sc(NC(=O)c2nc3ncccn3n2)c(C(=O)OC)c1C | -1 | -17 | 32* | 0 | -3
COC(=O)c1sccc1NC(=O)C1CC1 | 0 | -76* | 13 | 0 | -2
Fc1ccc(CNc2nc(-c3ccco3)cc(C(F)(F)F)n2)cc1 | 0 | 6 | 38* | 6 | 0
O=C(Cc1ccccc1)Nc1sc2c(c1C(=O)Nc1cccc(Cl)c1)CCCC2 | 2 | 22 | 4 | 7 | -4
CC(C)NC(=O)CSc1nnc(-c2ccco2)n1N | 0 | -67* | -8 | -2 | -7
